RBX1-CUL1 inh: human ROC1-CUL1 E3 ligase inhibition; inhibition, % at 10 µM; actives 0.6% (n = 140,000); in vitro K48 di-Ub FRET, acceptor:donor ratio, 45 min; AID 1347404; P62877+Q13616; in the data active = inhibition above about 25%
Target sequence (P62877 whole entry, looked up): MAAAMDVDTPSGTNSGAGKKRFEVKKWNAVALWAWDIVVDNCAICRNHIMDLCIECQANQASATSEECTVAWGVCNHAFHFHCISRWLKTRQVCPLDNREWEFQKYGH
Target sequence (Q13616 whole entry, looked up): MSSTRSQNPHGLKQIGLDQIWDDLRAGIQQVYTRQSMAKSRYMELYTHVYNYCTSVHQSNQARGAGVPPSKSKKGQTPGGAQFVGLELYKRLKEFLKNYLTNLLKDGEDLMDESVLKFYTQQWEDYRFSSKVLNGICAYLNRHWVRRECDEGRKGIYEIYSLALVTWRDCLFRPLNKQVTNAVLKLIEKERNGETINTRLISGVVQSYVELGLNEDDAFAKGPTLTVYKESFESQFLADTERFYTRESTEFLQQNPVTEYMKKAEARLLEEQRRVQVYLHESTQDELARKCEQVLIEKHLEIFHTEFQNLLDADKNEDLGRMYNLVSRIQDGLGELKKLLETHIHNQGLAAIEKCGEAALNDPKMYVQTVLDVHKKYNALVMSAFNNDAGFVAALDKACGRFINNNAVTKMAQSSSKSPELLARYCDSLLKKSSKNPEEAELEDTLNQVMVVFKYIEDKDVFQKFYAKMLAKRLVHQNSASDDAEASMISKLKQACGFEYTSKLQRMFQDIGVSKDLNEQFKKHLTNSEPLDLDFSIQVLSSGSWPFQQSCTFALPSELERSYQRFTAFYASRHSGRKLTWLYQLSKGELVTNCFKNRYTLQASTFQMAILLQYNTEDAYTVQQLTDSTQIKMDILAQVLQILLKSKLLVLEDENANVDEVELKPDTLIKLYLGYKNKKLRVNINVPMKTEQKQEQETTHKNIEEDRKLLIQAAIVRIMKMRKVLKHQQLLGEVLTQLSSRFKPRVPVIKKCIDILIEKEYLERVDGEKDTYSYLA
An asterisk follows results filed as active. The full list was thinned out, with hits kept by preference.

SMILES	RBX1-CUL1 inh
Brc1ccc(C#Cc2ccccc2)cc1	-3
C=CCn1c(SCC(=O)Nc2cccc(C(F)(F)F)c2)nc2sc3c(c2c1=O)CCC3	-5
CCOC(=O)C1(Cc2ccccc2Cl)CCN(C2CCN(C(C)=O)CC2)CC1	2
Cc1ccc(OC(C)C(N)=O)cc1C (configuration not stated)	3
CSc1ccc([N+](=O)[O-])c(SC)c1	-3
COc1cc(/C=C2/C(=O)NN(c3ccc(Br)cc3)C2=O)cc(Br)c1OC	7
CC1C(=O)c2cccc3c2C(C(=O)NC3=O)C1=O (configuration not stated)	18
Nc1c(C=C2C=Nc3ccccc32)c(=O)nc2sc(C(F)(F)F)nn12	-4
Cc1ccc(C(=O)O)cc1-n1c(C)ccc1C	96*
CNC(=O)/C(=N/Nc1ccc(OC)cc1)C(N)=S	-6
O=C1c2ccccc2C(=O)C1C(c1ccc(F)cc1)c1ccc(F)cc1	13
CSC1=N/C(=C\c2ccc(OC3CCCC3)cc2)C(=O)S1	5
CCCc1cc2c(=O)c(-c3ccc4c(c3)OCCO4)coc2cc1OC(=O)c1cccs1	0
COC(=O)C1C=CCN(c2ccccc2)O1 (configuration not stated)	-12
CCOC(=O)C1=C(C)N=c2s/c(=C\c3ccc(O)c(Br)c3)c(=O)n2C1c1ccc(OC)cc1 (configuration not stated)	35*
Cc1ccc(C)c(OC(=O)c2ccc(=O)oc2)c1	28*
CNCc1cc(Cl)c(OC)c(OC)c1	3
O=C1NN(c2ccc(Br)cc2)C(=O)/C1=C\c1ccc(F)cc1	86*
CCN(CC)c1ncccc1CNC(=O)c1cn2cccnc2n1	-2
CS(=O)(=O)C#Cc1ccccc1	52*
Cc1ccc(C)n1-c1cc(C(=O)O)ccc1Cl	101*
CCOC(=O)C1=C(C)N=c2s/c(=C\c3ccc(O)cc3)c(=O)n2C1c1ccc(F)cc1 (configuration not stated)	7
Cc1ccc(N2NC(=O)/C(=C/c3ccc(-c4ccc(S(=O)(=O)Nc5nccs5)cc4)o3)C2=O)cc1	72*
COc1ccc2occ(C(=O)c3coc4ccc(OC)cc34)c2c1	1
COc1ccc(-c2[nH]nc3c2C(c2ccoc2)C(C#N)C(=N)O3)cc1 (configuration not stated)	-7
SMILES	RBX1-CUL1 inh
COc1cc(/C=C2/SC(=Nc3ccccc3C)NC2=O)c(Br)c(Br)c1O	5
COC(=O)C1C(=N)OC2=C(C(=O)CC(C)(C)C2)C1c1cccc(C)c1 (configuration not stated)	2
C#CCOc1ccc(/C=C2\C(=O)N(c3ccc(C(=O)OCC)cc3)N=C2C(F)(F)F)cc1OCC	41*
Cc1cc(C)n2c(-c3cccs3)nnc2n1	-2
O=S(=O)(Nc1ccccn1)c1ccc(F)cc1	3
CC(C)(C)c1ccc(S(=O)(=O)Nc2ccc(Cl)cc2Cl)cc1	-2
CC(NC(=O)c1ccccc1F)c1ccccc1 (configuration not stated)	-12
Cc1ccccc1N1CC(C(=O)Oc2ccc(Br)cc2)CC1=O (configuration not stated)	2
CCOc1ccc(S(=O)(=O)N2CCOCC2)cc1	-7
CCc1ccc(C2C3=C(CCCC3=O)N(c3ccccc3F)C(=N)C2C#N)cc1 (configuration not stated)	-10
COc1cccc([C@@H]2Nc3ccc(C(=O)O)cc3[C@@H]3C=CC[C@@H]32)c1OC	-12
Cc1ccc(/C=C/C(=O)Nc2nc(-c3ccc(C)c(C)c3)cs2)o1	-4
CCOc1c(/C=C2\C(=O)NN(c3ccc(Cl)c(Cl)c3)C2=O)cccc1OC	13
Cc1ccc(N2C(=O)/C(=C/c3cc(C)n(-c4cccc(C(=O)O)c4)c3C)C(=O)N(C)C2=S)cc1	34*
COc1ccc(C(=O)Nc2ccc(-c3csc(C)n3)cc2)cc1	-3
CN(C)c1cccc(OCc2n[nH]c(=S)n2-c2ccccc2)c1	10
CCN1CCCC1CN(CC1CCN(CCOC)CC1)C(=O)c1ccccn1 (configuration not stated)	10
COc1cc(CN2CCCC(CNC(=O)c3cc(C)on3)C2)ccc1F (configuration not stated)	2
Cc1ccc(NC(=O)c2cc(C)on2)c(Br)c1	1
CCOc1cc(C2C(C(=O)c3cc4ccccc4o3)C(=O)C(=O)N2c2nnc(SCc3ccccc3)s2)ccc1O (configuration not stated)	65*
O=C(Nc1ccc2scnc2c1)c1ccc(C2CCCN2)s1 (configuration not stated)	99*
CCOC(=O)N1CCN(Cc2ccc3c(c2)CN(C(=O)CCc2c[nH]c4ccccc24)CCO3)CC1	15
Cc1noc(NC(=O)c2sc3ccccc3c2O)c1C	-1
Cc1cc(C(=O)N2CCC(C3CCN(Cc4cccnc4)CC3)C2)c(C)o1 (configuration not stated)	0
O=C(CCC1(Cc2ccc(Cl)cc2)CCC(=O)N1)NCCc1ccc(F)cc1 (configuration not stated)	2
SMILES	RBX1-CUL1 inh
CC(C)C(=O)N1CCN(Cc2cccc(F)c2)CC1	-5
Cc1ccc(C2C(C(=O)c3cc4ccccc4o3)C(=O)C(=O)N2c2nnc(SCc3cccc4ccccc34)s2)cc1 (configuration not stated)	-9
Cc1ccc(N2CCN(C(=O)NC34CC5CC(CC(C5)C3)C4)CC2C)cc1 (configuration not stated)	-3
CCOC(=O)c1c(C(=O)OCC)c(C)n(-c2ccccc2C(=O)O)c1C	36*
O=C1NC(=Nc2cccc(C(F)(F)F)c2)S/C1=C\c1cc(O)c(O)c(Br)c1	30*
Cc1ccc(C(=O)N2CCN(C34CC5CC(CC(C5)C3)C4)CC2)s1	4
CCCCN1C(=O)C(=Cc2cccs2)C(=O)N(CCCC)C1=S	4
O=C1/C(=C/c2ccc(O)cc2)CS(=O)(=O)c2ccccc21	6
Cc1ccc(/C=C/C(=O)Nc2cccnc2)o1	45*
C=CCn1c(SCC(=O)c2ccc3c(c2)OCCO3)nc2scc(-c3cccs3)c2c1=O	3
CCOc1c(/C=C(\C#N)C(N)=O)c2ccccc2n1CC	3
CCOc1cc(/C=C2\C(=O)NC(=S)N(c3ccc(Br)cc3)C2=O)cc(Br)c1O	7
C=CCOc1ccc(Br)cc1/C=C1/SC(=O)NC1=O	-11
Cc1cc(-c2n[nH]c3c2CN(C(=O)C2CC(=O)OC24CCCC4)CC3)no1 (configuration not stated)	7
COc1cc(/C=C2\C(=O)NN(c3ccccc3)C2=O)cc(Br)c1OCc1ccc(C)cc1	8
COCCN1C(=O)C(C(c2ccccc2)N2CCN(CCO)CC2)C(=O)C=C1C (configuration not stated)	-5
Cn1c(SCCc2ccccc2)nc2c(c1=O)C1(CCCC1)Cc1ccccc1-2	-5
O=C(N/N=C(\c1ccccc1)c1ccccn1)c1ccccn1	-9
CCOc1c(Cl)cc(CNc2ccc(N3CCCC3)cc2)cc1OC	68*
CCc1cc(Br)cc(C(=O)O)c1	4
COC(=O)c1cccc2c1N[C@@H](c1ccncc1)[C@H]1CC=C[C@@H]21	0
COc1cc(CNc2ccc(O)cc2)cc(Cl)c1OCc1ccc(Cl)cc1	0
Cc1ccc(-n2nc(C)[nH]c2=O)c(C)c1	0
